This is an account of results in the supplement of paper PMC9262897, “Low-cost anti-mycobacterial drug discovery using engineered E. coli” (Nature Communications, 2022).

Holding throughout (experiment): growth (OD600 after 10 h); higher = more growth (less inhibition)
The test system of test [1] is E. coli TESEC Alr+ wild-type control. As to conditions: compound 0.1 mM; raw OD600 reference: median of DMSO wells 0.241, cell-free background 0.041. Here is the method: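 TESEC Mtb Alr E. coli, or the Alr+ wild-type control, in 384-well plates with Prestwick library compounds at 0.1 mM and 1% DMSO, across arabinose induction levels of 1E3 to 1E7 nM. Growth is read as OD600 after 10 h at 37 °C in triplicate biological replicates.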

In another test the test system is E. coli TESEC Mtb Asd. Particulars: compound 0.1 mM. Here is the method: (§1)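 TESEC E. coli strains in which the native enzyme is deleted and replaced by arabinose-inducible Mtb Asd, DapB, CysH or TrpD, each grown in its selective medium. Strains were screened against the Prestwick library at 0.1 mM and 1% DMSO in 384-well format at low and high arabinose induction. Growth is read as OD600 after 10 h in triplicate.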

For another test, the system named is E. coli TESEC Mtb DapB. Particulars: compound 0.1 mM. Here is the method: as §1
Test [2] has as its system E. coli TESEC Alr+ wild-type control. Particulars: compound 0.1 mM; raw OD600 reference: median of DMSO wells 0.49, cell-free background 0.052. How it is done: (§2)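 TESEC Mtb Alr E. coli (ΔaraC ΔtolC ΔentC Δalr ΔdadX, arabinose-inducible Mtb Alr) or the Alr+ wild-type control strain, grown in defined M9-fructose medium without D-alanine in 96-well plates with Prestwick library compounds at 0.1 mM and 1% DMSO. Low Alr induction is 0.1 µM arabinose and high induction is 10 mM arabinose.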

Another test relates to E. coli TESEC Mtb Alr. Particulars: compound 0.1 mM. How it is done:
as §2

Where [3] appears, read: arabinose induction (level): High, raw OD600 reference: median of DMSO wells 0.331, cell-free background 0.041.
The mark [4] stands for this setting: arabinose induction (level): Low, raw OD600 reference: median of DMSO wells 0.417, cell-free background 0.041.
Setting [5] is: arabinose induction (level): High, raw OD600 reference: median of DMSO wells […], cell-free background 0.041.
Where [6] appears, read: arabinose induction (level): Low, raw OD600 reference: median of DMSO wells 0.227, cell-free background 0.041.
Setting [7] is: arabinose 100 nM, raw OD600 reference: median of DMSO wells 0.413, cell-free background 0.052.
Where [8] appears, read: arabinose 10000000 nM, raw OD600 reference: median of DMSO wells […], cell-free background 0.052.

SMILES strings stand for the structures. Where a name gives a salt, the structure may show the parent alone. ± gives the standard deviation of the averaged measurements.

In the case of `O=C1NCCN1c1ncc([N+](=O)[O-])s1` [Niridazole], the growth in test [1] is 0.0479 ± 0.0055; in the test with E. coli TESEC Mtb Asd (setting [3]) it was 0.0946 ± 0.0021; with E. coli TESEC Mtb Asd (setting [4]), 0.203 ± 0.07; with E. coli TESEC Mtb DapB (setting [5]), 0.161 ± 0.015; with E. coli TESEC Mtb DapB (setting [6]) it was 0.177 ± 0.022; in test [2], 0.0563 ± 0.002. Moreover, the growth in the test with E. coli TESEC Mtb Alr (setting [7]) amounted to 0.119 ± 0.025; with E. coli TESEC Mtb Alr (setting [8]), 0.0512 ± 0.00072.

`O=C1CCc2ccc(OCCCCN3CCN(c4cccc(Cl)c4Cl)CC3)cc2N1` [Aripiprazole]: the growth in test [1] was found to be 0.171 ± 0.013; in the test on E. coli TESEC Mtb Asd (setting [3]), 0.21 ± 0.022; with E. coli TESEC Mtb Asd (setting [4]), 0.391 ± 0.036; with E. coli TESEC Mtb DapB (setting [5]), 0.177 ± 0.011; in the test with E. coli TESEC Mtb DapB (setting [6]) it was 0.213 ± 0.021; in test [2], 0.418 ± 0.077. For the same compound, the values for the growth in the test on E. coli TESEC Mtb Alr (setting [7]) and in the test on E. coli TESEC Mtb Alr (setting [8]) were 0.0572 ± 0.0048 and 0.0531 ± 0.0021, respectively.

Consider `CCN(CC)C(=O)N1CCN(C)CC1` [Diethylcarbamazine citrate], for which the growth in test [1] amounted to 0.255 ± 0.0031; in the test with E. coli TESEC Mtb Asd (setting [3]) it was 0.333 ± 0.092; with E. coli TESEC Mtb Asd (setting [4]) it was 0.487 ± 0.02; in the test on E. coli TESEC Mtb DapB (setting [5]), 0.188 ± 0.0069; with E. coli TESEC Mtb DapB (setting [6]), 0.226 ± 0.025; in test [2] it was 0.549 ± 0.066. Further, the growth in the test with E. coli TESEC Mtb Alr (setting [7]) was determined as 0.411 ± 0.0087; in the test on E. coli TESEC Mtb Alr (setting [8]), 0.33 ± 0.014.

As for `Cn1nnc2c(C(N)=O)ncn2c1=O` [Temozolomide], the growth was determined as 0.241 ± 0.006 in test [1]; 0.225 ± 0.0049 with E. coli TESEC Mtb Asd (setting [3]); 0.305 ± 0.022 in the test on E. coli TESEC Mtb Asd (setting [4]); 0.194 ± 0.02 with E. coli TESEC Mtb DapB (setting [5]); 0.211 ± 0.0067 in the test on E. coli TESEC Mtb DapB (setting [6]); 0.539 ± 0.076 in test [2]. Moreover, the growth in the test with E. coli TESEC Mtb Alr (setting [7]) is 0.423 ± 0.011; in the test on E. coli TESEC Mtb Alr (setting [8]), 0.35 ± 0.01.

In the case of `Nc1ccc(S(=O)(=O)Nc2ccc(Cl)nn2)cc1` [Sulfachloropyridazine], the growth in test [1] is 0.241 ± 0.0064; with E. coli TESEC Mtb Asd (setting [3]), 0.392 ± 0.14; in the test with E. coli TESEC Mtb Asd (setting [4]), 0.412 ± 0.042; with E. coli TESEC Mtb DapB (setting [5]) it was 0.193 ± 0.013; in the test with E. coli TESEC Mtb DapB (setting [6]) it was 0.236 ± 0.03; in test [2] it was 0.425 ± 0.022. In addition, the growth in the test with E. coli TESEC Mtb Alr (setting [7]) was determined as 0.421 ± 0.005; with E. coli TESEC Mtb Alr (setting [8]) it was 0.28 ± 0.029.

For `NS(=O)(=O)c1cc2c(cc1Cl)NCNS2(=O)=O` [Hydrochlorothiazide], the growth was determined as 0.245 ± 0.0063 in test [1]; 0.367 ± 0.053 in the test with E. coli TESEC Mtb Asd (setting [3]); 0.408 ± 0.031 in the test with E. coli TESEC Mtb Asd (setting [4]); 0.201 ± 0.013 in the test on E. coli TESEC Mtb DapB (setting [5]); 0.244 ± 0.027 in the test on E. coli TESEC Mtb DapB (setting [6]); 0.448 ± 0.062 in test [2]. Also, the growth with E. coli TESEC Mtb Alr (setting [7]) is 0.41 ± 0.014; with E. coli TESEC Mtb Alr (setting [8]), 0.367 ± 0.019.

For the compound `COc1ccc(Cl)cc1C(=O)NCCc1ccc(S(=O)(=O)NC(=O)NC2CCCCC2)cc1` [Glibenclamide], the growth in test [1] turned out to be 0.122 ± 0.0053; in the test with E. coli TESEC Mtb Asd (setting [3]), 0.154 ± 0.02; with E. coli TESEC Mtb Asd (setting [4]), 0.218 ± 0.015; in the test with E. coli TESEC Mtb DapB (setting [5]), 0.158 ± 0.013; in the test with E. coli TESEC Mtb DapB (setting [6]), 0.173 ± 0.014; in test [2], 0.355 ± 0.032. Moreover, the growth in the test on E. coli TESEC Mtb Alr (setting [7]) was determined as 0.349 ± 0.12; with E. coli TESEC Mtb Alr (setting [8]) it was 0.0906 ± 0.0069.

`COCCc1ccc(OCC(O)CNC(C)C)cc1` (racemic) [Metoprolol-(+,-) (+)-tartrate salt]: the growth in test [1] was found to be 0.225 ± 0.0047; in the test on E. coli TESEC Mtb Asd (setting [3]) it was 0.311 ± 0.028; with E. coli TESEC Mtb Asd (setting [4]), 0.466 ± 0.038; in the test with E. coli TESEC Mtb DapB (setting [5]), 0.214 ± 0.031; in the test with E. coli TESEC Mtb DapB (setting [6]), 0.236 ± 0.0073; in test [2], 0.494 ± 0.11. For the same compound, the growth in the test on E. coli TESEC Mtb Alr (setting [7]) was found to be 0.399 ± 0.008; in the test on E. coli TESEC Mtb Alr (setting [8]) it was 0.3498 ± 0.0028.

For the compound `COc1cc(C(=O)OCCCN2CCCN(CCCOC(=O)c3cc(OC)c(OC)c(OC)c3)CC2)cc(OC)c1OC` [Dilazep dihydrochloride], the growth in test [1] was 0.174 ± 0.0063; in the test on E. coli TESEC Mtb Asd (setting [3]), 0.232 ± 0.023; in the test on E. coli TESEC Mtb Asd (setting [4]) it was 0.35 ± 0.051; in the test with E. coli TESEC Mtb DapB (setting [5]), 0.171 ± 0.013; with E. coli TESEC Mtb DapB (setting [6]) it was 0.211 ± 0.034; in test [2], 0.416 ± 0.034. Further, the growth came out at 0.417 ± 0.012 in the test with E. coli TESEC Mtb Alr (setting [7]) and 0.316 ± 0.029 with E. coli TESEC Mtb Alr (setting [8]).

On to `CC(C)(C)NC[C@@H](O)COc1cccc2c1CCCC2=O` [(+) -Levobunolol hydrochloride], for which the growth in test [1] turned out to be 0.226 ± 0.012; in the test on E. coli TESEC Mtb Asd (setting [3]), 0.459 ± 0.021; in the test with E. coli TESEC Mtb Asd (setting [4]), 0.467 ± 0.022; in the test with E. coli TESEC Mtb DapB (setting [5]), 0.205 ± 0.021; with E. coli TESEC Mtb DapB (setting [6]) it was 0.224 ± 0.017; in test [2], 0.546 ± 0.077. Further, the growth with E. coli TESEC Mtb Alr (setting [7]) came to 0.412 ± 0.012; in the test with E. coli TESEC Mtb Alr (setting [8]) it was 0.339 ± 0.013.
